In the supplement of paper PMC10849652:
Of roughly 8,800 targets only a part is listed; those with a hit were picked by preference. About 0.5% of all pairs of compound and target were hits.

Tests used:
Assay in all cases: log2 fold change, soluble protein after heating vs DMSO (PISA); higher = thermal stabilisation; K562 lysate, 10 uM; active = over 0.2 and 3.5 SD of the protein, either way, in both replicates (recomputed)
[1] = compound: CCCS(=O)(=O)Nc1ccc(F)c(C(=O)c2c[nH]c3ncc(Cl)cc23)c1F
Method in brief: (§1)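 Pellets of K562 cells were dounce-homogenised in PBS pH 7.4 with 1 mM MgCl2, and the crude extract was held at 1 mg/mL protein for a 30 min treatment with 10 μM compound. Aliquots were heated for 3 min over 48°C-58°C and pooled before NP-40 was added to 0.5% at 4°C. The supernatant from 21,000xg for 90 min was quantified by TMTpro 16plex LC-MS/MS with channel sums equalised. Values are reported from duplicates as log-two fold change in thermal stability relative to solvent controls.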

barasertib = compound: CCN(CCCOc1ccc2c(Nc3cc(CC(=O)Nc4cccc(F)c4)[nH]n3)ncnc2c1)CCOP(=O)(O)O [barasertib]
Method in brief: as §1

[2] = compound: CC[C@@H]1C(=O)N(C)c2cnc(Nc3ccc(C(=O)NC4CCN(C)CC4)cc3OC)nc2N1C1CCCC1
Method in brief: as §1

volasertib = compound: CC[C@@H]1C(=O)N(C)c2cnc(Nc3ccc(C(=O)N[C@H]4CC[C@H](N5CCN(CC6CC6)CC5)CC4)cc3OC)nc2N1C(C)C [volasertib]
Method in brief: as §1

[3] = compound: CCn1c(C(=O)N(C2CC2)C2CC2)cc2c3c(ncn3C)c(Nc3cc(C)n(C)n3)nc21
Method in brief: as §1

[4] = compound: CCn1cc(-c2ccnc3[nH]c(-c4cccc(CN(C)C)c4)cc23)c(-c2ccc(NC(=O)N(C)C)cc2)n1
Method in brief: as §1

[5] = compound: CN1CCC(CNc2ccc3ncc(-c4cccc(OC(F)(F)F)c4)n3n2)CC1
Method in brief: as §1

saracatinib = compound: CN1CCN(CCOc2cc(OC3CCOCC3)c3c(Nc4c(Cl)ccc5c4OCO5)ncnc3c2)CC1 [saracatinib]
Method in brief: as §1

sotrastaurin = compound: CN1CCN(c2nc(C3=C(c4c[nH]c5ccccc45)C(=O)NC3=O)c3ccccc3n2)CC1 [sotrastaurin]
Method in brief: as §1

alvocidib = compound: CN1CC[C@H](c2c(O)cc(O)c3c(=O)cc(-c4ccccc4Cl)oc23)[C@H](O)C1 [alvocidib]
Method in brief: as §1

Tubastatin A = compound: CN1CCc2c(c3ccccc3n2Cc2ccc(C(=O)NO)cc2)C1 [Tubastatin A]
Method in brief: as §1

[6] = compound: CNC(=O)C1=CC=CC=C1NC2=NC(=NC=C2Cl)NC3=C(C=C(C=C3)N4CCOCC4)OC
Method in brief: as §1

[7] = compound: CNc1nc(-c2ccc3c(N)n[nH]c3c2)cc(N2C[C@@H](C(=O)NC3CCCCC3)CC[C@H]2C)n1
Method in brief: as §1

encorafenib = compound: COC(=O)N[C@@H](C)CNc1nccc(-c2cn(C(C)C)nc2-c2cc(Cl)cc(NS(C)(=O)=O)c2F)n1 [encorafenib]
Method in brief: as §1

[8] = compound: COC(=O)[C@H](CCSC)NC(=O)C1=C(C=C(C=C1)NC[C@H](CS)N)C2=CC=CC=C2
Method in brief: as §1

alisertib = compound: COc1cc(Nc2ncc3c(n2)-c2ccc(Cl)cc2C(c2c(F)cccc2OC)=NC3)ccc1C(=O)O [alisertib]
Method in brief: as §1

[9] = compound: COc1cc2nc(-c3cc(F)ccc3O)nc(N[C@@H]3CNC[C@H]3C(C)(C)O)c2cc1OC
Method in brief: as §1

gefitinib = compound: COc1cc2ncnc(Nc3ccc(F)c(Cl)c3)c2cc1OCCCN1CCOCC1 [gefitinib]
Method in brief: as §1

vemurafenib = compound: CCCS(=O)(=O)Nc1ccc(F)c(C(=O)c2c[nH]c3ncc(-c4ccc(Cl)cc4)cc23)c1F [vemurafenib]
Method in brief: as §1

defactinib = compound: CNC(=O)c1ccc(Nc2ncc(C(F)(F)F)c(NCc3nccnc3N(C)S(C)(=O)=O)n2)cc1 [defactinib]
Method in brief: as §1

Measured: log2 fold change

MRPL30 isoform 2 (UniProt Q8TCC3)
inactive: [1] 0.002 | barasertib 0.002 | [2] -0.068 | volasertib -0.013 | [3] -0.027 | saracatinib 0.01 | sotrastaurin 0.016 | Tubastatin A 0.034 | [6] -0.003 | [7] -0.002 | encorafenib -0.049 | [8] -0.034 | alisertib -0.033 | [9] -0.003 | gefitinib -0.013
active: [4] 0.563 | [5] -0.434 | alvocidib 0.419

MBTPS1 (UniProt Q14703)
inactive: vemurafenib 0.247 | barasertib 0.199 | [2] 0.034 | [3] 0.003 | [4] 0.211 | [5] -0.185 | saracatinib -0.031 | sotrastaurin -0.014 | alvocidib 0.096 | Tubastatin A -0.058 | [6] 0.013 | defactinib -0.002 | [7] 0.029 | encorafenib 0.048 | [8] -0.036

LRP1 (UniProt Q07954)
inactive: vemurafenib 0.15 | [1] -0.072 | [2] -0.163 | volasertib 0.004 | sotrastaurin -0.043 | defactinib -0.108 | encorafenib -0.091 | [8] 0.043 | [9] 0.034

MME (UniProt P08473)
inactive: [1] -0.092 | barasertib -0.084 | volasertib 0.001 | [3] 0.075 | [4] -0.044 | [5] 0.009 | saracatinib -0.114 | sotrastaurin 0.016 | alvocidib -0.01 | Tubastatin A 0.081 | [6] 0.048 | [7] 0.142 | alisertib -0.079 | [9] -0.018 | gefitinib 0.066

MEGF8 (UniProt Q7Z7M0)
inactive: barasertib 0.049 | [2] 0.076 | [3] -0.048 | [4] 0.124 | [5] 0.028 | saracatinib 0.283 | sotrastaurin -0.003 | alvocidib 0.03 | Tubastatin A 0.156 | [6] 0.058 | [7] -0.051 | encorafenib -0.01 | [8] 0.131

MAP3K6 (UniProt O95382)
inactive: vemurafenib -0.006 | [2] 0.164 | defactinib -0.096 | encorafenib 0.167 | [8] -0.031 | alisertib 0.026 | gefitinib -0.022

MCUB (UniProt Q9NWR8)
Sequence of UniProt Q9NWR8 (Q9NWR8 whole entry, looked up): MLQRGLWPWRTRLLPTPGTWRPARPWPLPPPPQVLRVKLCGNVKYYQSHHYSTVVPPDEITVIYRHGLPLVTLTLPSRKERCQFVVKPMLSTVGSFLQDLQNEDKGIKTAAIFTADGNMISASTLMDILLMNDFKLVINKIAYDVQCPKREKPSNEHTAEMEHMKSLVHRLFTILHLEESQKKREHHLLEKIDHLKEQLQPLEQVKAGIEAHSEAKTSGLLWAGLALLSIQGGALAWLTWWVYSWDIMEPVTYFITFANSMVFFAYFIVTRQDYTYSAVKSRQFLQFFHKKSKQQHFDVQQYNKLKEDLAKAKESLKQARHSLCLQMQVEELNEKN
inactive: [1] -0.175 | barasertib 0.156 | volasertib -0.041 | [3] -0.222 | [4] 0 | [5] -0.054 | saracatinib -0.096 | sotrastaurin -0.008 | alvocidib 0.019 | Tubastatin A 0.105 | [6] -0.032 | [7] -0.074 | alisertib 0.121 | [9] -0.062 | gefitinib -0.046

KMT2B (UniProt Q9UMN6)
inactive: [2] -0.1 | saracatinib 0.081 | sotrastaurin -0.206 | [6] -0.083 | [7] 0.246 | encorafenib 0.127 | [8] -0.008

MPP5 (UniProt Q8N3R9)
Sequence of UniProt Q8N3R9 (Q8N3R9 whole entry, looked up): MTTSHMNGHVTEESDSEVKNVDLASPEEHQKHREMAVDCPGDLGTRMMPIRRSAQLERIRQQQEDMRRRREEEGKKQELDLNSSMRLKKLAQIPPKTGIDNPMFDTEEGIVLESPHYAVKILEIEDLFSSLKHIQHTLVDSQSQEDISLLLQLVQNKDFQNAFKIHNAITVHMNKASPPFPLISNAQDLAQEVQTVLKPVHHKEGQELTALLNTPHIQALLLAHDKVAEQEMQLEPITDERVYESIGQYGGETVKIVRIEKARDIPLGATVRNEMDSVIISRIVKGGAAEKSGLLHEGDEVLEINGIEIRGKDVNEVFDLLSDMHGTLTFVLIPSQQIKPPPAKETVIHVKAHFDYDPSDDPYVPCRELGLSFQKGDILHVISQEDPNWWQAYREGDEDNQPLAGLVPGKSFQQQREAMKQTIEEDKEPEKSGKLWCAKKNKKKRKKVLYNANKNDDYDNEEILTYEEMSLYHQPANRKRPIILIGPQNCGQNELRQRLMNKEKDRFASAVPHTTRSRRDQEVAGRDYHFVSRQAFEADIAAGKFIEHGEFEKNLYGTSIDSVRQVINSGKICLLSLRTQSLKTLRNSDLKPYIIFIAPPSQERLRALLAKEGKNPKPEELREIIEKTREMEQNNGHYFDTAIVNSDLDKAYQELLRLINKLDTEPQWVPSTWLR
inactive: vemurafenib -0.029 | barasertib -0.058 | [2] -0.011 | [3] 0.042 | [4] -0.084 | [5] -0.038 | saracatinib -0.04 | sotrastaurin -0.006 | alvocidib 0.066 | Tubastatin A -0.08 | [6] -0.051 | defactinib 0.034 | [7] 0.045 | encorafenib 0.073 | [8] 0.114 | alisertib -0.217 | gefitinib -0.139

MARF1 (UniProt Q9Y4F3)
inactive: vemurafenib -0.093 | barasertib 0.051 | [2] -0.059 | [3] 0.007 | [4] -0.027 | [5] -0.059 | saracatinib 0.027 | sotrastaurin 0 | alvocidib -0.024 | Tubastatin A -0.194 | [6] 0.024 | defactinib -0.157 | [7] -0.021 | encorafenib 0.053 | [8] 0.086 | alisertib -0.056 | gefitinib 0.02

KIF21A (UniProt H0YI78)
inactive: [1] 0.017 | barasertib -0.198 | volasertib -0.008 | saracatinib -0.151 | [6] 0.056 | [7] -0.01 | alisertib -0.003 | [9] 0.029 | gefitinib -0.1

MAPK7 (UniProt Q13164)
inactive: [1] 0.024 | [2] 0.072 | volasertib -0.056 | [4] -0.084 | [5] -0.101 | sotrastaurin -0.031 | alvocidib 0.069 | [6] 0.002 | encorafenib -0.03 | [8] -0.114 | [9] 0.157

LYN isoform 2 (UniProt P07948)
inactive: [2] -0.077 | [3] -0.075 | [4] -0.031 | [5] 0.024 | saracatinib 0.353 | sotrastaurin 0.074 | alvocidib 0.138 | Tubastatin A -0.153 | [6] 0.175 | [7] 0.014 | encorafenib -0.063 | [8] 0.301 | alisertib 0.229 | gefitinib 0.054

LSM11 (UniProt P83369)
Sequence of UniProt P83369 (P83369 whole entry, looked up): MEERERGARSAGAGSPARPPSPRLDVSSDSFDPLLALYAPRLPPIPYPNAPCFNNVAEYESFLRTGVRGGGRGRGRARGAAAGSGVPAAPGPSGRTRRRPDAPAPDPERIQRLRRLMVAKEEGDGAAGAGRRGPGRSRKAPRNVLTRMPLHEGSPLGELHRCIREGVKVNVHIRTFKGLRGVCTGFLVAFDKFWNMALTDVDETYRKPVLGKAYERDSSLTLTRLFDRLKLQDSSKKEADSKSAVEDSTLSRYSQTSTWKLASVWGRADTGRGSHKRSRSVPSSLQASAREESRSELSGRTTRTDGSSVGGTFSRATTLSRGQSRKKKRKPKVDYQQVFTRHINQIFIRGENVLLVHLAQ
inactive: vemurafenib 0.077 | [2] 0.06 | [4] 0.115 | [5] 0.212 | saracatinib 0.076 | sotrastaurin -0.085 | alvocidib 0.134 | [6] -0.15 | defactinib -0.119 | [7] 0.009 | encorafenib 0.082 | [8] 0.041

MAPK3 (UniProt H0YEX6)
inactive: alisertib -0.128 | gefitinib -0.016

MDM2 isoform 11 (UniProt Q00987)
Sequence of UniProt Q00987 (Q00987 whole entry, looked up): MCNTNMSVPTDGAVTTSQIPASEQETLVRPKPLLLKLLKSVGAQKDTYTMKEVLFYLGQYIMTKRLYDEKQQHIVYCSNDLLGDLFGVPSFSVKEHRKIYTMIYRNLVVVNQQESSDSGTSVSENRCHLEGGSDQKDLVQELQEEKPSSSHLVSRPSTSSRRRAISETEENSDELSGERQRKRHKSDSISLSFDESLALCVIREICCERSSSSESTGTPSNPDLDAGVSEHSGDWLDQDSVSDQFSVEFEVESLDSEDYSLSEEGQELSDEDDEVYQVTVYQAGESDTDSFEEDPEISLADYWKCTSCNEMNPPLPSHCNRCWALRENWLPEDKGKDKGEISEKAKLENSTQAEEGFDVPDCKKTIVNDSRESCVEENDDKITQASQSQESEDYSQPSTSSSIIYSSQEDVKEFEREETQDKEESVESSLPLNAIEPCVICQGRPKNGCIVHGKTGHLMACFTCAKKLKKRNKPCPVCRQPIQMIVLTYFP
inactive: vemurafenib -0.035 | barasertib -0.238 | [3] -0.03 | [4] 0.024 | [5] -0.038 | sotrastaurin 0.053 | alvocidib -0.127 | Tubastatin A 0.15 | [6] 0.041 | defactinib 0.158

MRPL22 (UniProt Q9NWU5)
inactive: [1] 0.001 | volasertib -0.002 | [3] -0.069 | [4] -0.006 | [5] -0.045 | sotrastaurin -0.013 | alvocidib 0.018 | Tubastatin A -0.033 | [6] 0.036 | alisertib -0.003 | [9] -0.052 | gefitinib -0.051

LRRIQ1 (UniProt Q96JM4)
Sequence of UniProt Q96JM4 (Q96JM4 whole entry, looked up): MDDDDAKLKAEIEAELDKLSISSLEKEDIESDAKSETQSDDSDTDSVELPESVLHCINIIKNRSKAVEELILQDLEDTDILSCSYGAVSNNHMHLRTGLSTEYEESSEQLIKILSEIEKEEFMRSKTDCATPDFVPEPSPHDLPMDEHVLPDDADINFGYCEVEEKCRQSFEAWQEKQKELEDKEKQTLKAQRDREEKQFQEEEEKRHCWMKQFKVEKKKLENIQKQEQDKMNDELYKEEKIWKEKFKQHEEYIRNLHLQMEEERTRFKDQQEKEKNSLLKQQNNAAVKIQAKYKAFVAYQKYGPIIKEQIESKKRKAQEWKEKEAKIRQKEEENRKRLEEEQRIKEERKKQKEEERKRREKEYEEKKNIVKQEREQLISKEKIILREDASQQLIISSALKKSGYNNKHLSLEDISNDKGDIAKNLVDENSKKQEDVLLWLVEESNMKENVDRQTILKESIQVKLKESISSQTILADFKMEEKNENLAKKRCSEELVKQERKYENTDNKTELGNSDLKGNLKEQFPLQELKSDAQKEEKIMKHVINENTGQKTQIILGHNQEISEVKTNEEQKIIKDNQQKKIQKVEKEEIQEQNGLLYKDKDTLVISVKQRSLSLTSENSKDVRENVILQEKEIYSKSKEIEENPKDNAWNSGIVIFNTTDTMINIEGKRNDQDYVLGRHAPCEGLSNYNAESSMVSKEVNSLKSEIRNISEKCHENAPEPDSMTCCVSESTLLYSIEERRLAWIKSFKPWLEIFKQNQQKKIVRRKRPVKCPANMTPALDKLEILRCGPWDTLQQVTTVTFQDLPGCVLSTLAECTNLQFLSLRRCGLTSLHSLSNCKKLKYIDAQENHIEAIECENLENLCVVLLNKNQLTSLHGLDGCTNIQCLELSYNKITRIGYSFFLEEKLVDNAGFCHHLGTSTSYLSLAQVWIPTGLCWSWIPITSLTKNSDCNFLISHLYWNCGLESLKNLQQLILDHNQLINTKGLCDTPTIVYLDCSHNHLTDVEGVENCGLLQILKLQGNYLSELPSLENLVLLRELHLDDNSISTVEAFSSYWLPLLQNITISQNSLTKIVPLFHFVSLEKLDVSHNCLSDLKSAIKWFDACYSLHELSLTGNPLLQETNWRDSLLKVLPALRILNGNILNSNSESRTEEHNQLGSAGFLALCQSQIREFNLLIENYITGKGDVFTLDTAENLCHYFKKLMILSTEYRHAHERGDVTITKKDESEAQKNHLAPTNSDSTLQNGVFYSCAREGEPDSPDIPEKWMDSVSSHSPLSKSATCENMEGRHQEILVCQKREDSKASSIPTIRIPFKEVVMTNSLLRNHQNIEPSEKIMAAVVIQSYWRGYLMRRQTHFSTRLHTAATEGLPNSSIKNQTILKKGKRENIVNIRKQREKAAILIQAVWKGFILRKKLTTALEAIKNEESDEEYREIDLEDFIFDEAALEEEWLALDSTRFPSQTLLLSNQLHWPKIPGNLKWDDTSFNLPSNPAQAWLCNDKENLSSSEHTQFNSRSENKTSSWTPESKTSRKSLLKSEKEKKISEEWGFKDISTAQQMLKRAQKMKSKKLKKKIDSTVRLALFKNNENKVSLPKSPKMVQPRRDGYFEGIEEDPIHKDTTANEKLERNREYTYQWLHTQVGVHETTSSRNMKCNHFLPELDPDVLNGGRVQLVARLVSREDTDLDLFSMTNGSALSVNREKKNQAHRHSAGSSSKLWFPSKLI
inactive: vemurafenib -0.023 | [1] 0.02 | volasertib 0.015 | [3] -0.015 | sotrastaurin 0.027 | Tubastatin A -0.096 | defactinib -0.031 | [9] -0.037

KRAS isoform 2 (UniProt P01116)
Sequence of UniProt P01116 (P01116 whole entry, looked up): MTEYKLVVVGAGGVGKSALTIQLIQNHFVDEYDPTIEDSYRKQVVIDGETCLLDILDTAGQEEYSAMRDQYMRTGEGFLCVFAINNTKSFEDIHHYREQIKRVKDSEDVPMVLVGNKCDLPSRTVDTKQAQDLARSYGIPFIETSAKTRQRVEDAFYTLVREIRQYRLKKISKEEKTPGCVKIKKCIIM
inactive: [1] 0.019 | [2] 0.156 | volasertib -0.125 | [3] 0.077 | saracatinib -0.06 | sotrastaurin -0.013 | Tubastatin A 0.076 | [6] -0.037 | [7] 0.046 | encorafenib -0.109 | [8] -0.062 | [9] 0.019

MAP4K4 isoform 6 (UniProt O95819)
Sequence of UniProt O95819 (O95819 whole entry, looked up): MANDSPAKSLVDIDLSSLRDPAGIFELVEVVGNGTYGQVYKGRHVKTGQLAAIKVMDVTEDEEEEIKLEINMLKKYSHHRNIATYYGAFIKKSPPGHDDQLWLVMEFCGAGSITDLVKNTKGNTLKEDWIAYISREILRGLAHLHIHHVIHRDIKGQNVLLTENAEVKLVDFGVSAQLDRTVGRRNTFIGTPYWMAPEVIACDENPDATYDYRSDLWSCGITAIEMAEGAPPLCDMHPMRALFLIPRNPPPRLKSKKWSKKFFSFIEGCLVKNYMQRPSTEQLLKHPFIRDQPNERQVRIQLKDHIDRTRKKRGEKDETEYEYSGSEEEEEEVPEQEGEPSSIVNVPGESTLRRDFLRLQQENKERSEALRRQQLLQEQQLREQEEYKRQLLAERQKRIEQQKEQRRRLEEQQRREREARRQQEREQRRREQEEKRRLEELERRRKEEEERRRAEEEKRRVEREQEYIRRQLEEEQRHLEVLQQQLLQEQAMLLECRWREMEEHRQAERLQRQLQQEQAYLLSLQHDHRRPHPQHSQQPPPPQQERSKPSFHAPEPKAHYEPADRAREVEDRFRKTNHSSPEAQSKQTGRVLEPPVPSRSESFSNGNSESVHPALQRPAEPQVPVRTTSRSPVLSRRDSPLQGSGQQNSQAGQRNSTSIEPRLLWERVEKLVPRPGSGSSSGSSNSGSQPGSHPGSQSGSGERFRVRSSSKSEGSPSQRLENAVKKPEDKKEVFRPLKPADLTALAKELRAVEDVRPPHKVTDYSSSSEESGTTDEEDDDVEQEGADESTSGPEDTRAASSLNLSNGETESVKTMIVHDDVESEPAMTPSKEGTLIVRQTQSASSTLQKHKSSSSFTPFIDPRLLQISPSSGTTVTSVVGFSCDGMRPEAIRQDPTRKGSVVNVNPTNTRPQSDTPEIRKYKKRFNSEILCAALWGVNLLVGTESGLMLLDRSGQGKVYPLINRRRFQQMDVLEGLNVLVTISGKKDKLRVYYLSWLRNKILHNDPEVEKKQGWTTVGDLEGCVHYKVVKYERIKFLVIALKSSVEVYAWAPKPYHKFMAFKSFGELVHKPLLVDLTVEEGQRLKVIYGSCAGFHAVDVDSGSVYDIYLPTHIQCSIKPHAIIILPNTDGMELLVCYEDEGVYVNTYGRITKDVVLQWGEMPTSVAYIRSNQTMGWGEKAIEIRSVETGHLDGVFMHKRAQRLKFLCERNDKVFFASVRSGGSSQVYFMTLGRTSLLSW
inactive: [1] 0.073 | barasertib 0.06 | [2] 0.06 | volasertib -0.04 | [3] -0.025 | saracatinib 0.006 | Tubastatin A 0.024 | [6] -0.067 | [7] -0.016 | encorafenib 0.207 | [8] -0.034 | [9] -0.058
